Compound activity deposited in PubChem by National Center for Advancing Translational Sciences (NCATS).
An excerpt weighted towards active compounds, which were near 19% of everything screened.
SARS PLP yeast – blocks SARS-CoV papain-like protease in a yeast assay; S. cerevisiae expressing SARS-CoV PLpro, growth rescue; Potency, µM (titrated, usually from 32.9 µM), usual class: activators; 330,000 compounds, 0.19% hits; AID 485353; calls by dose curve; note: nearly all actives have a fitted effect of over 55% in size
AMA1 RON2 block – inhibitors of Plasmodium falciparum AMA1-RON2 interaction. AlphaScreen AMA1-biotinylated RON2 peptide binding. Potency, µM (series often up to 58.2 µM), most hits filed as inhibitors. 360,000 compounds, 0.2% hits. AID 720542; note: nearly all actives have a fitted effect of over 45% in size
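AMA1 (3D7) with his tag at 25 nM final met compounds first, then biotinylated RON2 peptide at 25 nM; detection used donor plus acceptor beads, 10 µg/mL apiece, read by AlphaScreen after 30 min at room temperature.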
Pf growth 96h – P. falciparum growth inhibition at 96 hours. P. falciparum luciferase reporter growth, 96 h. Potency, µM (doses to about 28.7 µM), actives largely listed as inhibitors. 320,000 compounds, 6.9% hits
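96 h incubation, 37 C, 5% CO2, of luciferase-reporter P. falciparum-infected RBCs (2% hematocrit, 0.05% parasitemia final) with test compounds; endpoint luminescence.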
Shiga inhibitor – inhibitors of Shiga toxin in Vero cells. 290,000 compounds, 9.2% hits. inhibition, % at 38.7 µM. Vero cells, Shiga toxin protein synthesis inhibition reporter; in the data active = inhibition mostly above about 28%, no sharp cut-off; inactive = mostly below about 43%
Cycloheximide cs – counter-screen for Shiga toxin inhibitors: cycloheximide protein synthesis inhibition | cell reporter, cycloheximide protein synthesis inhibition counterscreen | max response, % | 300,000 compounds, 12% hits | AID 2314; in the data active = max response mostly above about 13%, no sharp cut-off; inactive = mostly below about 14%; note: read at 38.3 µM for the half of the compounds with a filed dose
Pf growth 48h – inhibits P. falciparum growth in the first generation, 48 h | P. falciparum luciferase growth in erythrocytes, 48 h | 310,000 compounds, 5.9% hits | Potency, µM (titrated, usually from 28.7 µM), usual class: inhibitors
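Compounds are pin-transferred into medium, infected erythrocytes (2% hematocrit, 0.1% parasitemia final) are added, and plates sit one parasite generation at 37 C in 5% CO2. Detection reagent is then added and luminescence measured.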
Large screens that a line does not name were inactive. Unless noted, calls come from the whole dose curve; as a rule, active = well fitted curve in the direction sought with a large enough effect; inconclusive = small, poorly fitted or top-dose-only effect, or another doubt; inactive = no such curve, though single readings can be large; an effect the other way counts as inactive or inconclusive.

O=C(COC(=O)c1cccs1)NC12CC3CC(CC(C3)C1)C2	Cycloheximide cs 28.9
N#Cc1ccc(-c2ccc(OCC3CNC(=O)O3)cc2)cc1 (stereo unspecified)	Shiga inhibitor 65.4, Cycloheximide cs 47.3
CCCCOCP(=O)(CCCC)COCCCC	Pf growth 48h inconclusive (no result: Pf growth 96h)
COc1ccc(Nc2cc(Nc3cccc(OC)c3)ncn2)cc1	Pf growth 96h inconclusive, Shiga inhibitor 56.0, Cycloheximide cs 53.9
COCCN(C(=O)c1ccc(OC2CCN(S(=O)(=O)N(C)C)CC2)cc1)C(C)C	Pf growth 96h inconclusive, Cycloheximide cs 11
COc1cccc(CN2CCN(Cc3c(C)nn(C(C)C)c3C)CC2CCO)c1 (stereo unspecified)	Pf growth 96h 10µM
Cc1ccc(NC(=O)c2ccc(CSc3nnnn3C)cc2)cc1	Shiga inhibitor 140.5, Cycloheximide cs 37.4
COc1ccc(-c2csc3ncnc(Sc4nnnn4C)c23)cc1	none (no result: AMA1 RON2 block, Pf growth 96h, Shiga inhibitor, Cycloheximide cs, Pf growth 48h)
Cc1ccc(NC(=O)Nc2ncnc3nc[nH]c23)cc1	Shiga inhibitor 40.9, Cycloheximide cs 21.5
CCOCCCNC(=O)c1c[nH]c2ccc(S(=O)(=O)Nc3cccc(OC)c3)cc2c1=O	Pf growth 96h inconclusive, Pf growth 48h inconclusive
Cc1ccc(Cc2c(-c3ccc(Br)cc3)nc3cc(C)ccn23)cc1	none (no result: SARS PLP yeast, Pf growth 96h, Shiga inhibitor, Cycloheximide cs, Pf growth 48h)
CCN1CCN(CCCNC(=O)c2ccc3c(Cl)c4c(nc3c2)CCCC4)CC1	Pf growth 48h inconclusive
CC(c1ccccc1)c1nnc(NC(=O)c2ccc3c(c2)OCO3)s1 (stereo unspecified)	Pf growth 48h inconclusive
COc1ccc2c(=O)c(-c3ccccc3)coc2c1	Shiga inhibitor 84, Cycloheximide cs 52
Fc1ccc(NC(=S)Nc2cccnc2)cc1Cl	Pf growth 96h inconclusive, Pf growth 48h 15µM
CCOC(=O)c1ccc(NC(=O)/C=C/c2cccs2)cc1	Pf growth 96h inconclusive, Shiga inhibitor 109, Cycloheximide cs 46, Pf growth 48h inconclusive
Cc1cc(-c2ccccc2)nc(N/N=C/c2ccc(O)cc2O)n1	Shiga inhibitor 91.3, Cycloheximide cs 23.2, Pf growth 48h inconclusive
Cc1ccc(-c2cc(C(=O)NCc3ccccn3)c3ccccc3n2)cc1C	Shiga inhibitor 65.8, Cycloheximide cs 30.8, Pf growth 48h 8.28µM
COc1ccc(NC(=O)CN(C)S(=O)(=O)c2ccc3c(c2)n(C)c(=O)c(=O)n3C)cc1	none
Cc1ccc(N(Cc2ccccc2F)S(C)(=O)=O)cc1C	Pf growth 96h inconclusive (no result: Pf growth 48h)
COc1ccc(Nc2nnc(-c3ccc(O)cc3)c3ccccc23)cc1	Pf growth 96h inconclusive, Pf growth 48h inconclusive
C=C1C(=O)O[C@H]2C[C@]3(C)C([C@@H](OC(=O)/C(C)=C/C)[C@H]12)[C@](C)(O)CC[C@H]3O (stereo partly specified)	Cycloheximide cs 30.2
CN(CCc1ccccn1)C(=S)NC(=O)c1ccco1	Pf growth 96h inconclusive
COc1cccc(CNC(=O)CCl)c1	Pf growth 96h 10.4µM, Pf growth 48h inconclusive
Fc1ccc(C(CCNCc2ccccn2)c2ccc(Cl)cc2)cc1 (stereo unspecified)	Pf growth 96h inconclusive
CSc1ccc(CNc2ccc(C)cc2)cc1	Shiga inhibitor 80, Cycloheximide cs 36
Nc1c2c(nc3sc4c(c13)CCCC4)CCCC2	Shiga inhibitor 107.1, Cycloheximide cs 26.0, Pf growth 48h inconclusive
NS(=O)(=O)c1ccc(NC(=S)NCC2CCCO2)cc1 (stereo unspecified)	Pf growth 96h inconclusive
COc1ccc(CNC(=O)c2cc(=O)c3cc(C)cc(C)c3o2)cc1	none
CC(=O)C1=C(C)NC(SCc2ccc(C#N)cc2)=C(C#N)C1c1ccco1 (stereo unspecified)	none
CCn1cc([N+](=O)[O-])c(C(=O)N2N=C(c3ccc(Cl)c(Cl)c3)CC2c2ccccc2O)n1 (stereo unspecified)	Pf growth 96h inconclusive, Pf growth 48h 3.7µM
C[C@H](O)[C@@H]1CN2CCc3c([nH]c4ccccc34)[C@@H]2C[C@@H]1N(C)C(=O)NC1CCCCC1	none (no result: SARS PLP yeast, Pf growth 96h, Shiga inhibitor, Cycloheximide cs, Pf growth 48h)
CCn1c(=O)n(CC)c2cc(N3CCCC3)c(NC(=O)c3cccc(C)c3)cc21	Pf growth 96h inconclusive
CC(=O)Oc1ccc(C(=O)Nc2cc(NC(=O)c3ccc(OC(C)=O)cc3)cc(C(=O)NC(C)(C)C)c2)cc1	Pf growth 96h 2.62µM, Pf growth 48h inconclusive
Cc1nc(-c2ccc(Cl)cc2)sc1C1(C)CC(c2ccc(F)cc2)=NO1 (stereo unspecified)	Shiga inhibitor 47.4, Cycloheximide cs 25.0
CCNC(=O)C(=O)Nc1cc2c3c(c1)CCN3C(=O)CC2	none
O=C(/C=C/c1ccc2ccccc2n1)N1CCN(S(=O)(=O)c2ccccc2F)CC1	Pf growth 96h inconclusive, Pf growth 48h inconclusive
O=C(N/N=C/c1ccc(OC(=O)c2ccccc2Br)cc1)c1ccccn1	SARS PLP yeast inconclusive, Pf growth 96h inconclusive
CC(=O)c1cn(CCOc2cc(C)ccc2C)c2ccccc12	Pf growth 96h inconclusive, Pf growth 48h inconclusive
Cc1cc(C)c2c(N)c(C(=O)Nc3ccc([N+](=O)[O-])cc3)sc2n1	Shiga inhibitor 41.9, Cycloheximide cs 19.8
COc1cc2c(cc1OC)/C(=C/C(=O)c1ccc(F)cc1)NCC2	Pf growth 96h 12µM, Pf growth 48h inconclusive
CC(C)NC(=O)C1(C)CCCCN1Cc1ccc(OCc2ccccc2)cc1 (stereo unspecified)	none (no result: SARS PLP yeast, Pf growth 96h, Shiga inhibitor, Cycloheximide cs, Pf growth 48h)
O=C1C2=C(C(=O)c3ccccc31)C1O[C@](CCCCN3C(=O)c4ccccc4C3=O)(Cc3c1ccc1ccccc31)O2	Pf growth 48h inconclusive (no result: AMA1 RON2 block)
CC(C)C(=O)NNc1nc2ccccc2s1	Shiga inhibitor 51, Cycloheximide cs 38
Cc1oc(C(C)(C)C)cc1C(=O)Nc1ccc(C(=O)O)cc1	Pf growth 96h inconclusive, Cycloheximide cs 36
COCCNC(=S)N/N=C1\CC(C)CC(C)(C)C1 (stereo unspecified)	Pf growth 96h 4.7µM, Pf growth 48h inconclusive
Cc1ccc2[nH]c(C(=O)Nc3ccc(F)cc3)cc2c1	Pf growth 96h 8.3µM, Cycloheximide cs 22 (no result: Shiga inhibitor)
O=C(NNc1ccccc1)OCc1ccccc1	none (no result: SARS PLP yeast, Pf growth 96h, Shiga inhibitor, Cycloheximide cs, Pf growth 48h)
CCN(CC)c1ccc2nc3ccccc3[n+](CC)c2c1	AMA1 RON2 block inconclusive, Pf growth 96h inconclusive
COn1c(-c2ccccc2)nc2ccc(Cl)cc21	Shiga inhibitor 72, Cycloheximide cs 31
Oc1ccccc1CNc1ccc2c(c1)OCCO2	Shiga inhibitor 66.8, Cycloheximide cs 40.6
CC1C(C(=O)Nc2ccccc2)CCCC1(C)C(=O)O (stereo unspecified)	none
O=C(Nc1ccccc1)O/N=C/c1ccncc1	Pf growth 96h inconclusive, Cycloheximide cs 17
